# Reference: the supplement of paper PMC12632987
# Whole data set: some 4,500 sequences, median “median log2 fold change of GCK-ALFA target abundance (FLAG IP / Myc IP barcode read proportion)” near 0.078, cut for the lowest 2% near -0.6. The entries come from a sample that favours the lowest values as a whole.
# B1: GBRAP_26_5463 (protein)
# chain: MDEAFRAALDAVDAAAATLPNPNAAAAVTAEAATVLEELEEAIEAGEDIAAAVAAARDELLAAARAIGEEEGLPAATIAAMEATLTAIFDALEAALKAAA
# B2: GBRAP_26_5467 (protein)
# chain: MDAAFAAARDRIDAIAAKLPDPRAAAALRALADTELLELEERIEAGEDIDAAVDAARDAFLAEAREILEDAGLPEELIAKTLAEFEAVFDDLRAALKAAQ
# B3: GBRAP_52_6357 (protein)
# chain: KLEEALALLERALEAMLAGREDEARAILREIVETYDDETILAAFERLAEKILGKSVEEAEAFLDLALLLADVMDELGRDEAVGDEIEAIAAKAYMTVLEK
# B4: GBRAP_160_3973 (protein)
# chain: SEEVEELKKEIKELFDEAKKLIEGESYEERLTIIKVMVGDILLLADENPLISDEVEDKIDEIGDELIETIEKNPDLTDEEIKKLIDEAEEKILKTIDEAF
# B5: GBRAP_43_5767 (protein)
# chain: SKELVEGAFETAILLLEDPSISEETKVKAIIAAMELAADEGYVDKELLEKVVELAGKTLSKESLEKILKAAKKLAKEYPESKEAFEEAAKKLEEAIAKKE
# B6: GBRAP_64_6486 (protein)
# chain: EEEIKKLHEETLKQAKKLVELLKDSSEELQKQAKEVLELIEKSKEASLEEAAKLLAEAAKLLNELLKSPELTEEQKDQVAETLDLVSELLWLVVEKELEK
# B7: GBRAP_52_5904 (protein)
# chain: MREELRAQVEEMLALVRAGDLEGARALAREIAETLNDEELRLLIEEVAALVREAPLEELPAWWRLAEIMAEAFEEAGKDEVLADDLLAATAAAIHERLQR
# B8: GBRAP_184_5166 (protein)
# chain: MIKEFEIKIENVEEAKEKIEEIKKEVEGLKAELYVIVETKELTVEIAKAILEGLKEMKEKGYVTSITVEFTGKIDEETLDVAVKLADEAGVKLVIAIDEE
# B9: GBRAP_139_3707 (protein)
# chain: SALEELIAEARRLTREMREDPEAALEALVELLLSVSEEELEVLVEAIAEELSRLPLDEAEELADRLLELVEERFKDEDKIDIVEAVLNGALARKAAEEEA
# B10: GBRAP_128_3416 (protein)
# chain: ADAALVAKAKELLEKMKTADAATAAALADEIAALIAAADLETAEAIAEVIEEELPKLTAEQLDILADALRAALPAASPEKAEILAGVLVDALNEAEEKEE
# B11: GBRAP_26_5474 (protein)
# chain: VEEEVEAALKEMEKLLKELLDPETAAAATASAFTIVEEAVEEMKKNAKDKEKLKKAAEKAVKEIAADLETLGVDADTRAKIVAKAKAELEKIVKAIEKEA
# B12: GBRAP_160_4004 (protein)
# chain: SEKIEKLIKEIEELVEETIEWMEGLSPEERLTLVRGTVGEIIQLAIESEEVSDESEEKIAELGDETIERVEENKDASLEVWKEILEEFLEKVKKILKEDE
# B13: GBRAP_137_3676 (protein)
# chain: SKVEIEIKEEDGLVEITVTVYDPEKAEETEEKLLDIAHEVGALAVAIKRNEDGSLEITIVVPEEKGEEAEKKVLELAKEYDEVIIKKEKDGKTEEEVIKK
# B14: GBRAP_35_5582 (protein)
# chain: DDVEIILETARDFAEAAIEALKGDDLEEAIRMTEAFVRAAELAIEDLKNDLEALKELAKLLEEVLKAAKEYASDNPEMQKNIERLEELLKRAKELAKKVE
# B15: GBRAP_166_4971 (protein)
# chain: MQEELVEEFKKYIDELAEKMKTANHEEKLELLAEAAEKLKELIEKGLSDEDLKELIEYLIKKAKEVGISTSEVYGALTIIADLNEEQIDILEEAIKKVEK
# B16: GBRAP_106_2558 (protein)
# chain: SKKETAEKIYKEMLEEAKKEIAEHEAWLAKHRSQLTPEEIRAINQYLRDYLVAKLLRKMIEAGIITKEEAKEILEEVRKRKDLDPLEALEYAGKLVLEKI
# B17: GBRAP_78_6731 (protein)
# chain: ELEKLLEEAIKVASEAAKLAVKQASNEVIAEIVEALSHLEEALELVEEGGEKEEILEELEKALEHLKEALKLLPESLTEIKKLLEEAIKLVEEAIKEVKK
# B18: GBRAP_78_6654 (protein)
# chain: EVEELIDKAMEHLDKAAKLTKKLDEESRNELLDLLVEAASHILLSEENGFDLEELKEALEYLKKALEYAKSLNTPVAKEIAEELEKAIEYLEKAIKLLEE
# B19: GBRAP_52_6036 (protein)
# chain: SRERMRRLAQEIVDLAKAGDLEGARALAREAVETLSEEELRLLGEELARLAREAAPEDLDAIMEVAFILADALVEGGYDEVLADDLLARVAAAAVENLQA
# B20: GBRAP_52_6031 (protein)
# chain: SRERMRALARELIDLVLAGRDDEARALAEELVATLSEEELRLLGEELARLTREAAPEDLDAYMRAAEIVADALEAAGYDEVLADDLLARVAAAAVENLAR
# Molecular target: GABARAP, O95166
# Test: median log2 fold change of GCK-ALFA target abundance (FLAG IP / Myc IP barcode read proportion) (log2 ratio); each designed protein is fused to an ALFA-tag nanobody in HEK293 cells to bring the named protein to FLAG-tagged glucokinase (GCK); Myc marks an untargeted standard; higher = target protein stabilised (more abundant)
# Details: target protein: 3xFLAG-MCP-GCK-ALFA reporter; HEK293 landing pad (RPLP)
# How it was run: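 Binders fused to an ALFA nanobody were recombined as a library into HEK293 landing-pad cells, which were induced with 2 μg mL^−1 doxycycline and then transfected to express a FLAG-tagged target and a Myc-tagged standard. After 48 h, circular RNA barcodes recovered by anti-FLAG and anti-Myc immunoprecipitation of lysates were reverse transcribed, amplified and sequenced. Each binder's target abundance is the median log2 ratio of FLAG to Myc barcode read proportions, from barcodes present at ≥10^−7 in both replicates, binders carrying ≥3 barcodes per replicate, a 10^−6 pseudocount and pooled replicates.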
# Sequence of GABARAP, O95166 (O95166 whole entry, the tested form may be a part): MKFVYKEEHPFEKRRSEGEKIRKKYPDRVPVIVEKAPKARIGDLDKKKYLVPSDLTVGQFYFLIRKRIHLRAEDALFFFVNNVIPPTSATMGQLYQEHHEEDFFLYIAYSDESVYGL
row,Binder,median log2 fold change
1,B1,0.261
2,B2,0.199
3,B3,-0.492
4,B4,-0.605
5,B5,0.243
6,B6,0.19
7,B7,-0.644
8,B8,0.0333
9,B9,-0.0884
10,B10,0.247
11,B11,0.241
12,B12,-0.827
13,B13,0.249
14,B14,0.182
15,B15,-0.0848
16,B16,-0.711
17,B17,0.0787
18,B18,0.0422
19,B19,-0.791
20,B20,-0.202
